# Data published in the supplement of paper PMC7380943.
# Tested on: CLZ3 (HCA2 human fibroblast dual HR-NHEJ reporter)
# Assay: HR repair efficiency (tdTomato+ cells) relative to control (log10 fold); higher = more homologous recombination
# Details: 5 µM; doxycycline 0.5 ug/mL
# 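Note: compound given one day before doxycycline, which switches on I-SceI endonuclease expression to create double-strand breaks within the integrated reporter.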
row,SMILES,HR repair efficiency (log10)
1,OCC1=C[C@@H](O)[C@]2(O[C@@H]3O[C@H](CO)[C@@H](O)[C@H](O)[C@H]3O[C@@H]3O[C@H](CO)[C@@H](O)[C@H](O)[C@H]3O)C=CO[C@@H](O[C@@H]3O[C@H](CO)[C@@H](O)[C@H](O)[C@H]3O)[C@H]12 [Rehmannioside D],-0.0162
2,COc1c2c(cc3c1-c1c(cc4c(c1OC)OCO4)C[C@H](C)[C@H](C)C3)OCO2 [Schisandrin C],0.0438
3,C=C1CC[C@@H]2[C@](C)(CO)[C@H](O)CC[C@@]2(C)[C@H]1C/C=C1\C=COC1=O [Dehydroandrographolide],0.116
4,COc1cc(OC)c2ccc(=O)oc2c1 [Citropten],0.0946
5,C=CCc1ccc(O)c(-c2ccc(O)c(CC=C)c2)c1 [Honokiol],0.163
